Measured values as given in the supplement of paper PMC10849652.
About 7,900 targets were measured; listed, in parts, are those with a hit and a random draw of the rest. About 0.6% of all pairs of compound and target were hits. Values without a mark were called inactive.

What was measured:
Experiment in all cases: log2 fold change, soluble protein after heating vs DMSO (PISA); higher = thermal stabilisation; K562 cells, 10 uM, 30 min; active = over 0.2 and 3.5 SD of the protein, either way, in both replicates (recomputed)
[1] = compound: CC[C@@H]1C(=O)N(C)c2cnc(Nc3ccc(C(=O)NC4CCN(C)CC4)cc3OC)nc2N1C1CCCC1
In short: (§1)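 K562 cells at 2×10^6 cells/mL were exposed to 10 μM compound for 30 min, then aliquots were heated for 3 min across 48°C-58°C, pooled, and extracted in PBS containing 0.5% NP-40 at 4°C. The supernatant after 21,000xg for 90 min was taken as soluble protein and measured by TMTpro 16plex LC-MS/MS with channel sums equalised. Thermal stability is reported relative to control samples, with values from duplicates. Fold changes are given on a log2 scale.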

volasertib = compound: CC[C@@H]1C(=O)N(C)c2cnc(Nc3ccc(C(=O)N[C@H]4CC[C@H](N5CCN(CC6CC6)CC5)CC4)cc3OC)nc2N1C(C)C [volasertib]
In short: as §1

[2] = compound: CC[C@H](C)N1C=C(C2=C(C=C(C=C21)C3=CN=C(C=C3)N4CCNCC4)C(=O)NCC5=C(C=C(NC5=O)C)C)C
In short: as §1

epoxomicin = compound: CC[C@H](C)[C@@H](C(=O)N[C@@H]([C@@H](C)O)C(=O)N[C@@H](CC(C)C)C(=O)[C@]1(CO1)C)NC(=O)[C@H]([C@@H](C)CC)N(C)C(=O)C [epoxomicin]
In short: as §1

[3] = compound: CCn1c(C(=O)N(C2CC2)C2CC2)cc2c3c(ncn3C)c(Nc3cc(C)n(C)n3)nc21
In short: as §1

[4] = compound: CCn1cc(-c2ccnc3[nH]c(-c4cccc(CN(C)C)c4)cc23)c(-c2ccc(NC(=O)N(C)C)cc2)n1
In short: as §1

[5] = compound: CN(C)CC(=O)Nc1ccc2[nH]c(=O)c3ccccc3c2c1
In short: as §1

rosiglitazone = compound: CN(CCOC1=CC=C(C=C1)C[C@H]2C(=O)NC(=O)S2)C3=CC=CC=N3 (racemic) [rosiglitazone]
In short: as §1

[6] = compound: CN1C2=C(C3=C1C(=O)N(N=C3)CC4=CC(=CC=C4)N)SC(=C2)S(=O)C
In short: as §1

[7] = compound: CN1CCC(CNc2ccc3ncc(-c4cccc(OC(F)(F)F)c4)n3n2)CC1
In short: as §1

saracatinib = compound: CN1CCN(CCOc2cc(OC3CCOCC3)c3c(Nc4c(Cl)ccc5c4OCO5)ncnc3c2)CC1 [saracatinib]
In short: as §1

sotrastaurin = compound: CN1CCN(c2nc(C3=C(c4c[nH]c5ccccc45)C(=O)NC3=O)c3ccccc3n2)CC1 [sotrastaurin]
In short: as §1

alvocidib = compound: CN1CC[C@H](c2c(O)cc(O)c3c(=O)cc(-c4ccccc4Cl)oc23)[C@H](O)C1 [alvocidib]
In short: as §1

Tubastatin A = compound: CN1CCc2c(c3ccccc3n2Cc2ccc(C(=O)NO)cc2)C1 [Tubastatin A]
In short: as §1

[8] = compound: CNC(=O)C1=CC=CC=C1NC2=NC(=NC=C2Cl)NC3=C(C=C(C=C3)N4CCOCC4)OC
In short: as §1

defactinib = compound: CNC(=O)c1ccc(Nc2ncc(C(F)(F)F)c(NCc3nccnc3N(C)S(C)(=O)=O)n2)cc1 [defactinib]
In short: as §1

rucaparib = compound: CNCc1ccc(-c2[nH]c3cc(F)cc4c3c2CCNC4=O)cc1 [rucaparib]
In short: as §1

[9] = compound: CNc1nc(-c2ccc3c(N)n[nH]c3c2)cc(N2C[C@@H](C(=O)NC3CCCCC3)CC[C@H]2C)n1
In short: as §1

encorafenib = compound: COC(=O)N[C@@H](C)CNc1nccc(-c2cn(C(C)C)nc2-c2cc(Cl)cc(NS(C)(=O)=O)c2F)n1 [encorafenib]
In short: as §1

[10] = compound: COC(=O)[C@H](CCSC)NC(=O)C1=C(C=C(C=C1)NC[C@H](CS)N)C2=CC=CC=C2
In short: as §1

UniProt Q9UH99, sequence (Q9UH99 whole entry, looked up): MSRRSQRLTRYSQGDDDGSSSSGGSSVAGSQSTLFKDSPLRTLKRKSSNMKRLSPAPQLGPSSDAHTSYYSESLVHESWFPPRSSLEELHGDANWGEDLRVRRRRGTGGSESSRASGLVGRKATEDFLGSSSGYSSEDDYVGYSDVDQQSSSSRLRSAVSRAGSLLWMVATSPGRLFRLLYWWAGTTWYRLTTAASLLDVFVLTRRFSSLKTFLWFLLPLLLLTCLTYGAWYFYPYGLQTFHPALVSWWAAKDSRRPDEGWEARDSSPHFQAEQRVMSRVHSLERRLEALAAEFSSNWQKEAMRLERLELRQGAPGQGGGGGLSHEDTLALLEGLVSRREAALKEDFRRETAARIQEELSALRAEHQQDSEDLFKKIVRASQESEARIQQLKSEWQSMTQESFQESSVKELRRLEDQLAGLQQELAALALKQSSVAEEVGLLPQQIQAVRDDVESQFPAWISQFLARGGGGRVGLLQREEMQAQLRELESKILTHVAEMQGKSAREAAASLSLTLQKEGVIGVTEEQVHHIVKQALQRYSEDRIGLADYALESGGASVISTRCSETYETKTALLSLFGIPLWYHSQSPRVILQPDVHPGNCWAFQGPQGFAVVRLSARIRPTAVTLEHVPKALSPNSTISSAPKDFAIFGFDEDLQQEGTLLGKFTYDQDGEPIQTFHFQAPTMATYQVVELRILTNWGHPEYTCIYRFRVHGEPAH
UniProt Q9UP52, sequence (Q9UP52 whole entry, looked up): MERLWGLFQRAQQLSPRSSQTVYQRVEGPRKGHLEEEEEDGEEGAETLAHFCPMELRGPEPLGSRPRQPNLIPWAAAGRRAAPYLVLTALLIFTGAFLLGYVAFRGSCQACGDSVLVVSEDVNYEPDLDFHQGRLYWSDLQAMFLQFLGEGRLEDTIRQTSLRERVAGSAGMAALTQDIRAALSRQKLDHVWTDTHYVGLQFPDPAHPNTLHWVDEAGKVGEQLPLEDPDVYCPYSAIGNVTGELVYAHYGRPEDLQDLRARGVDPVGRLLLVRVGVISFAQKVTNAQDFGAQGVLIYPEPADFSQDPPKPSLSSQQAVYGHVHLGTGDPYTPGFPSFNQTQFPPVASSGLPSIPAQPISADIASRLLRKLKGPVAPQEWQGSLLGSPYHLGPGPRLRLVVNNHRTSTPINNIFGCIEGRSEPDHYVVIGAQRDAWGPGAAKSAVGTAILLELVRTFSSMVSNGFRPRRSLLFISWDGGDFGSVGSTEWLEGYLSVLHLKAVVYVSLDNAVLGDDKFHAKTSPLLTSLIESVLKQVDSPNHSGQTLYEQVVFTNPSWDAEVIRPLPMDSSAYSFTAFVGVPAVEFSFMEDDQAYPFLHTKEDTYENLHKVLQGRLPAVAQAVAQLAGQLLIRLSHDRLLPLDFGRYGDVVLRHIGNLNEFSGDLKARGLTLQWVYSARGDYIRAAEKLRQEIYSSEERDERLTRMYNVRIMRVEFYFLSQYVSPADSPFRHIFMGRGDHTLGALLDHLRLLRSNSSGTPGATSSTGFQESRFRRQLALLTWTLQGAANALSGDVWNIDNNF
UniProt Q15833, sequence (Q15833 whole entry, looked up): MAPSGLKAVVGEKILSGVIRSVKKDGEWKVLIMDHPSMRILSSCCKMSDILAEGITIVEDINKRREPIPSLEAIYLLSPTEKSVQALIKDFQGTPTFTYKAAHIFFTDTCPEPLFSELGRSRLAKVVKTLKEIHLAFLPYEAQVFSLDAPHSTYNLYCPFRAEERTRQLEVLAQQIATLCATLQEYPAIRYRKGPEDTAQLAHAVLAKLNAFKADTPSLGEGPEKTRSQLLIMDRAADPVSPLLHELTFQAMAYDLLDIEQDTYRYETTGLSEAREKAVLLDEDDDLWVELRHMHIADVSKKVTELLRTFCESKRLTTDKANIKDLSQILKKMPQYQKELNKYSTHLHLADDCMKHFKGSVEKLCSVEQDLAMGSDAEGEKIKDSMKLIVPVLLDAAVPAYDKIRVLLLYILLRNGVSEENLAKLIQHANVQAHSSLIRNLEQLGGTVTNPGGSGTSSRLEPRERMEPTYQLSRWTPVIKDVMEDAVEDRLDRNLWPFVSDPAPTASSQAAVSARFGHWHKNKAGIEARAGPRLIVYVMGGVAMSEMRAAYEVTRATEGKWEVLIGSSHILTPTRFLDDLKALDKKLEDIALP
UniProt O15198, sequence (O15198 whole entry, looked up): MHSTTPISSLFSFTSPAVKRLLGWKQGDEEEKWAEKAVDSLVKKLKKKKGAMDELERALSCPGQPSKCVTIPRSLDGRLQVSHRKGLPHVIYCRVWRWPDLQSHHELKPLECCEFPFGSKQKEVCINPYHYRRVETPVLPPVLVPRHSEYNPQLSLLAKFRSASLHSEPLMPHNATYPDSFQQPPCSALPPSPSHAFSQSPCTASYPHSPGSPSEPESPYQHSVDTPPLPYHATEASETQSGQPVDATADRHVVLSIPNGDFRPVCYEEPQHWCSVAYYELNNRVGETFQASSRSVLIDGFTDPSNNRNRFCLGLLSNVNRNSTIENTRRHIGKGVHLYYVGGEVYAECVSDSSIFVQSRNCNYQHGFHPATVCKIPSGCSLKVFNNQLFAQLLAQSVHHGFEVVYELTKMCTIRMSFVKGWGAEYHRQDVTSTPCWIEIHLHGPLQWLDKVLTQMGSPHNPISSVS
UniProt Q6P1M0, sequence (Q6P1M0 whole entry, looked up): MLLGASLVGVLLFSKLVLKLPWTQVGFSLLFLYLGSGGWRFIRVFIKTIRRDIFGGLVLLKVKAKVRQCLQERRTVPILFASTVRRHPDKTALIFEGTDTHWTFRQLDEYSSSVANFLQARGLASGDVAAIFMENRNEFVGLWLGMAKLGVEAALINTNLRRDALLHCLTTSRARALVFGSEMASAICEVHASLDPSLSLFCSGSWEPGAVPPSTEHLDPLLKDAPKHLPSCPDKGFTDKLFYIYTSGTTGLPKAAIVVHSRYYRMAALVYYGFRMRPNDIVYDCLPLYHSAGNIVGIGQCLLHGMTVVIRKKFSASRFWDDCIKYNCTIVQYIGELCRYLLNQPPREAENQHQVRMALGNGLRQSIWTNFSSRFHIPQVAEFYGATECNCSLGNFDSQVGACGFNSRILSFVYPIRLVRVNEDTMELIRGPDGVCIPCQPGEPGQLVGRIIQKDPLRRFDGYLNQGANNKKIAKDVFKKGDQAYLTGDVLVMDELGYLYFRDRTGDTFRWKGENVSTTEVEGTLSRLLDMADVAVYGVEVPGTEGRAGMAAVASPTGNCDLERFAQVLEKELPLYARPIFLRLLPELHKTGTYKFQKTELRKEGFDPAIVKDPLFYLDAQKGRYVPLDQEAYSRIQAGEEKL
UniProt Q9NZD8, sequence (Q9NZD8 whole entry, looked up): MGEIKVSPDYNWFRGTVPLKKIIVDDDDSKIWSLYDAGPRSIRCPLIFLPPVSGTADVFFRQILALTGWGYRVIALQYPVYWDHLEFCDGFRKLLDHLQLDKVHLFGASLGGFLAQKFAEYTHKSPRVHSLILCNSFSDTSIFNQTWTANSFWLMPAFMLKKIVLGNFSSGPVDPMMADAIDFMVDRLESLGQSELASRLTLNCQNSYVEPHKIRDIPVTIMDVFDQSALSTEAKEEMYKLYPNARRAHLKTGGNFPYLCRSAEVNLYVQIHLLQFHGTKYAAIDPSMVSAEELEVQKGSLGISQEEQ
UniProt Q9NZ01, sequence (Q9NZ01 whole entry, looked up): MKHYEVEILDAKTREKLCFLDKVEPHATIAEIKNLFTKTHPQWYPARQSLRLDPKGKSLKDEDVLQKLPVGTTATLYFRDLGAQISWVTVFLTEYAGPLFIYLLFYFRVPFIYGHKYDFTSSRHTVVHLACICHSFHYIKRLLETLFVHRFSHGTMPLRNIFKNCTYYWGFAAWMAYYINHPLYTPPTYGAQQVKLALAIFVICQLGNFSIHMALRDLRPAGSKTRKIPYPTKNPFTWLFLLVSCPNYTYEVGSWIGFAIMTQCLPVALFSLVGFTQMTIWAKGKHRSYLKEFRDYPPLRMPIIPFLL
UniProt Q08170, sequence (Q08170 whole entry, looked up): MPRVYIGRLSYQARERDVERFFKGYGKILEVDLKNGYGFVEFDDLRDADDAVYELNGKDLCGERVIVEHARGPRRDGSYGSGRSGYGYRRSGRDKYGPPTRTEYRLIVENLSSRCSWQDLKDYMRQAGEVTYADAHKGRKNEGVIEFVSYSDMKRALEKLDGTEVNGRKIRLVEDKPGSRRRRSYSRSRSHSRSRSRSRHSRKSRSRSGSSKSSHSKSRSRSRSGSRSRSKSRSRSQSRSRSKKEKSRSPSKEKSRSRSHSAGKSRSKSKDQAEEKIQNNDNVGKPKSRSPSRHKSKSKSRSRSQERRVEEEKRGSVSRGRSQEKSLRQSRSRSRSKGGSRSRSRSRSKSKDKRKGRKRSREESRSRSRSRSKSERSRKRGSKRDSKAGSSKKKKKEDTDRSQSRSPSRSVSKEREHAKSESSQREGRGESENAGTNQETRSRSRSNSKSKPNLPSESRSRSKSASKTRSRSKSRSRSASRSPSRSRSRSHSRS
UniProt P31641, sequence (P31641 whole entry, looked up): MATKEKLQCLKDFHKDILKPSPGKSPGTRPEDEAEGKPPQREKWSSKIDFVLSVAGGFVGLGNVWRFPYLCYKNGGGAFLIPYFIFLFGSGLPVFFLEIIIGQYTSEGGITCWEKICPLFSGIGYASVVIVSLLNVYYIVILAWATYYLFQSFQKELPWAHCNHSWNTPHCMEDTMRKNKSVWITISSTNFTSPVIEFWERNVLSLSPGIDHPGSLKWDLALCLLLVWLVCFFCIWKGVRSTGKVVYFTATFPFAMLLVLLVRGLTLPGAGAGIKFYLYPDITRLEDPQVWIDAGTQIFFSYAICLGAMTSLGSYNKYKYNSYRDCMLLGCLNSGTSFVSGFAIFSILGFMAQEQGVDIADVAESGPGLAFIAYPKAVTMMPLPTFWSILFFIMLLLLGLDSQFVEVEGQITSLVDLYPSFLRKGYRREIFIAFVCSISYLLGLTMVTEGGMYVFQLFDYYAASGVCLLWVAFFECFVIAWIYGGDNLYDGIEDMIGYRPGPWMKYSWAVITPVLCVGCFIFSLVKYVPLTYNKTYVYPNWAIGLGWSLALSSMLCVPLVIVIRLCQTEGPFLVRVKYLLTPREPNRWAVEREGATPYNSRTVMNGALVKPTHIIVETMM

Target | log2 fold change [1] | log2 fold change (volasertib) | log2 fold change [2] | log2 fold change (epoxomicin) | log2 fold change [3] | log2 fold change [4] | log2 fold change [5] | log2 fold change (rosiglitazone) | log2 fold change [6] | log2 fold change [7] | log2 fold change (saracatinib) | log2 fold change (sotrastaurin) | log2 fold change (alvocidib) | log2 fold change (Tubastatin A) | log2 fold change [8] | log2 fold change (defactinib) | log2 fold change (rucaparib) | log2 fold change [9] | log2 fold change (encorafenib) | log2 fold change [10]
TFR2 (UniProt Q9UP52) | -0.483 (active) | -0.382 (active) | -0.045 | 0.01 | 0.037 | 0.038 | -0.035 | -0.007 | -0.003 | -0.22 | 0.007 | -0.031 | 0.029 | -0.053 | 0.006 | 0.029 | 0.029 | -0.129 | -0.015 | 0.009
SRSF7 (UniProt Q16629) | 0.18 | 0.215 | -0.039 | -0.171 | 0.03 | 0.181 | -0.085 | -0.172 | 0.218 | 0.175 | -0.014 | 0.12 | 0.291 | 0.006 | -0.226 | 0.168 | 0.3 | -0.04 | 0.038 | 0.042
SPG21 (UniProt Q9NZD8) | -0.082 | -0.615 (active) | 0.065 | 0.315 (active) | -0.013 | 0.037 | 0.018 | 0.123 | -0.098 | -0.21 | 0.007 | -0.005 | -0.097 | 0.016 | -0.015 | -0.134 | 0.089 | 0.211 | -0.022 | 0.01
TFB2M (UniProt Q9H5Q4) | -0.096 | -0.326 (active) | 0.049 | 0.071 | 0 | -0.002 | 0.031 | 0.042 | -0.049 | -0.179 | -0.029 | -0.031 | -0.082 | -0.012 | 0.02 | -0.06 | -0.013 | -0.054 | -0.002 | -0.001
STARD9 (UniProt Q9P2P6) | -0.024 | 0.238 | -0.029 | 0.022 | 0.064 | 0.008 | 0.075 | 0.015 | 0.507 (active) | -0.098 | 0.051 | -0.316 | -0.337 | 0.122 | -0.344 | 0.144 | -0.005 | 0.103 | 0.048 | -0.03
TIPRL (UniProt O75663) | -0.061 | -0.23 (active) | 0.072 | 0.025 | -0.012 | -0.057 | 0.032 | 0.085 | 0.021 | -0.214 | -0.028 | -0.056 | -0.119 | 0 | 0.009 | -0.049 | 0.013 | -0.001 | 0.035 | -0.014
SMAD9 (UniProt O15198) | 0.059 | -0.417 (active) | -0.137 | 0.026 | -0.006 | 0.035 | 0.043 | 0.13 | -0.087 | -0.261 | 0.076 | 0.078 | -0.065 | -0.003 | -0.013 | -0.076 | -0.094 | 0.055 | -0.001 | -0.049
SURF2 (UniProt Q15527) | -0.002 | -0.046 | 0.014 | 0.04 | -0.008 | -0.078 | 0.037 | 0 | -0.043 | 0.024 | 0.034 | -0.02 | 0 | 0.066 | -0.015 | -0.056 | -0.055 | -0.059 | -0.037 | -0.016
SUGP1 (UniProt Q8IWZ8) | -0.155 | -0.341 (active) | 0.056 | 0.062 | -0.102 | -0.007 | 0.021 | 0.042 | -0.028 | -0.081 | 0.012 | -0.049 | -0.129 | 0.052 | -0.043 | -0.124 | -0.016 | -0.074 | -0.003 | -0.02
TECR (UniProt Q9NZ01) | -0.116 | -0.24 (active) | 0.015 | 0.026 | 0.021 | -0.085 | 0.042 | 0.043 | -0.063 | -0.347 (active) | -0.018 | -0.007 | -0.02 | -0.035 | -0.07 | -0.022 | 0.03 | -0.017 | 0.045 | -0.028
STXBP2 isoform 3 (UniProt Q15833) | -0.015 | -0.217 | 0.138 | -0.006 | -0.083 | -0.025 | 0.02 | 0.096 | 0.116 | -0.072 | -0.138 | -0.242 | -0.113 | 0.085 | -0.091 | -0.133 | 0.157 | 0.142 | 0.176 | -0.203
SRSF4 (UniProt Q08170) | 0.091 | -0.001 | 0.011 | -0.175 | -0.068 | 0.115 | -0.09 | -0.09 | 0.205 | 0.087 | -0.065 | 0.028 | 0.135 | 0.17 | -0.283 | 0.045 | 0.165 | 0.013 | 0.154 | 0.023
SNRPD3 (UniProt P62318) | 0.194 | 0.134 | -0.058 | -0.037 | 0.005 | 0.058 | -0.07 | -0.047 | 0.001 | 0.198 | 0.004 | 0.068 | 0.069 | -0.097 | 0.038 | 0.137 | 0.017 | -0.098 | -0.027 | -0.003
SLC6A6 (UniProt P31641) | -0.011 | 0.01 | 0 | 0.135 | 0.024 | -0.053 | -0.012 | -0.011 | -0.02 | 0.084 | -0.011 | 0.041 | -0.031 | -0.143 | -0.029 | -0.051 | 0.065 | -0.061 | -0.051 | -0.009
SLC27A4 (UniProt Q6P1M0) | -0.048 | -0.473 (active) | 0.03 | -0.064 | -0.014 | -0.036 | 0.04 | 0.066 | -0.051 | -0.158 | -0.035 | 0.035 | -0.09 | -0.005 | -0.083 | -0.084 | 0.06 | 0.072 | 0.018 | -0.05
SUN2 (UniProt Q9UH99) | 0.016 | -0.064 | 0.01 | 0.045 | 0.006 | -0.032 | -0.012 | 0.033 | 0.015 | 0.057 | -0.029 | -0.09 | 0.015 | 0.053 | -0.068 | -0.05 | 0.03 | -0.066 | 0.067 | 0.023
